We go through ten compounds from PubChem BioAssay.

Assay [1] deals with Human papillomavirus type 1a protein E7 (residues 44-93). Briefly: small molecules binding HPV E7 44-93 – biochemical, small-molecule microarray, residues 44-93, 635 nm fluorescence, primary screen (AID 1108).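 Note: E7 fragment applied at 1 µg/mL in TBST for 1 h at 4 C; score combines spot fluorescence with its signal to noise ratio.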 To be noted: fluorescence 635 nm, higher = more signal.
The nature of assay [2]: hepatitis C replication reporter changes, two-sided – Huh7 cells, luciferase reporter, HCV replication inhibitor project, primary screen (AID 1109).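 Note: huh7 hepatoma cells harbouring a luciferase neomycin HCV replicon reporter; luciferase luminescence as measure of HCV replicon replication; test concentration not given here.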 To be noted: Huh7 HCV replicon luciferase reporter, 48 h; higher = more signal.
Assay [3] has as its target Left-right determination factor 2 (Homo sapiens) (UniProt O00292). Briefly: small molecules binding LEFTY2 protein – biochemical, small-molecule microarray, 635 nm fluorescence scan, primary screen (AID 1110). Particulars: higher = more signal.
Assay [4] concerns the target Calmodulin-1 (Homo sapiens) (UniProt P0DP23). Description: small molecules binding calmodulin-1 with EGTA – biochemical, small-molecule microarray, Cy5-labelled CALM1, profiling panel (AID 1111).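 Note: labelled calmodulin applied in Tris saline Tween buffer holding calcium plus EGTA and DTT.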 Particulars: Cy5-CALM1 binding fluorescence, higher = more signal.
Assay [5] shares this target. Briefly: small molecules binding Ca-loaded calmodulin-1 – biochemical, small-molecule microarray, Cy5-labelled CALM1, plus calcium, artefact control for SMM control-protein annotation, profiling panel (AID 1112).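 Note: score merges spot fluorescence with signal to noise from triplicate slides.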 Particulars: Cy5-CALM1 binding fluorescence, higher = more signal.
Assay [6] is described as follows: probe aWnt5a binding to arrayed compounds – biochemical, biotinylated probe, 635/667 nm fluorescence, primary screen (AID 1113).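 Note: score merges 667 nm fluorescence intensity with signal-to-noise per printed feature.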 To be noted: small-molecule microarray, higher = more signal.
A short description of assay [7]: probe aShh binding to arrayed compounds – biochemical, biotinylated probe, 635/667 nm fluorescence, primary screen (AID 1114).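 Note: probe is biotin-labelled aShh protein from a stem cell growth factor screen; measures binding of labelled protein to compounds printed on the slide; score merges feature fluorescence at 667 nm with signal-to-noise.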 Particulars: small-molecule microarray, higher = more signal.
Assay [8] in a line: probe aNog binding to arrayed compounds – biochemical, biotinylated probe, 635/667 nm fluorescence, primary screen (AID 1115).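 Note: probe is biotinylated aNog protein used at 0.15 µg/mL for 1 h at 4 C; z-score combines 667 nm fluorescence of each spot with its signal to noise.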 To be noted: small-molecule microarray, higher = more signal.
The target in assay [9] is Torsin-1A-interacting protein 1 (Homo sapiens) (UniProt Q5JTV8). Briefly: compound microarray binding of lysate hLAP1 – cell lysate, small-molecule microarray, COS7 lysate, 635/667 nm fluorescence, primary screen (AID 1116). To be noted: 635 nm fluorescence, higher = more signal.
Chain of Torsin-1A-interacting protein 1 (Homo sapiens) (Q5JTV8 whole entry, looked up): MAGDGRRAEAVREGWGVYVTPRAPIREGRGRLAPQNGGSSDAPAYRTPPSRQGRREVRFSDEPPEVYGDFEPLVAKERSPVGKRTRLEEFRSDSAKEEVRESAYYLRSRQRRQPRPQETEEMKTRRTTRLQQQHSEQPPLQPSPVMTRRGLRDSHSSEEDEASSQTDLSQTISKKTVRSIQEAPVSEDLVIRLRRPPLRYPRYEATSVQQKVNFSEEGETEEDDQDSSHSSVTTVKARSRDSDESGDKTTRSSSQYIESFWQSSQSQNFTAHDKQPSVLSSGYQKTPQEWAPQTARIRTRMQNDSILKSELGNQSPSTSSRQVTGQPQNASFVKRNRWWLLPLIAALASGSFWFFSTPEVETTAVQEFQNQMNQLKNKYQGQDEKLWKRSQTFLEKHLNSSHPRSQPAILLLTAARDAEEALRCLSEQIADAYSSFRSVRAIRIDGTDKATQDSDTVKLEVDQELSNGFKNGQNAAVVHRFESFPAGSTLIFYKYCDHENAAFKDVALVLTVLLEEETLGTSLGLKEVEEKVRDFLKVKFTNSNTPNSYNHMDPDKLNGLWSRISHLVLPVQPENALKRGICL
The target in assay [10] is Alpha-bungarotoxin (Bungarus multicinctus) (UniProt P60615). Description: compounds binding labelled alpha-BTX control protein – biochemical, small-molecule microarray, Alexa647 label, 635/667 nm fluorescence, artefact control for SMM control protein annotation, profiling panel (AID 1117). To be noted: alpha-BTX-A647 binding fluorescence, higher = more signal.
Chain of Alpha-bungarotoxin (Bungarus multicinctus) (P60615 whole entry, looked up): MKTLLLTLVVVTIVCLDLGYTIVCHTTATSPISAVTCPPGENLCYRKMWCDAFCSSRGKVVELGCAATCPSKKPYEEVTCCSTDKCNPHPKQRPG

The structures appear in SMILES notation.

Chain of Left-right determination factor 2 (Homo sapiens) (O00292 whole entry, looked up): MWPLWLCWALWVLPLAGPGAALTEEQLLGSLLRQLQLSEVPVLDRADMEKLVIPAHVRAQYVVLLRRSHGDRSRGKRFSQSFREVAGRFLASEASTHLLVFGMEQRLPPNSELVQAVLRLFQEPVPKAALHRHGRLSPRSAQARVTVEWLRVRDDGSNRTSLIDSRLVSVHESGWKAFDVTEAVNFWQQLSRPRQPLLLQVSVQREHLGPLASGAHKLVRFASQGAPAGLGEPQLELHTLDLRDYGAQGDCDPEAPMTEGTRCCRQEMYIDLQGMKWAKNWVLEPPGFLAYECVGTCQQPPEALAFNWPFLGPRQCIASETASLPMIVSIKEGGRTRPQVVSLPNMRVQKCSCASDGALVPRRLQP

Consider `CC1=C2[C@@H](CCc3ccccc3)OB(O)C[C@@H]2[C@@H]2C(=O)N(Cc3ccccc3)C(=O)[C@@H]2C1`, for which the composite z-score in assay [1] was -0.125; in assay [3], 0.809; in assay [4] it was -0.122; in assay [5] it was -0.605; in assay [6], -0.0869; in assay [7], -0.0709. Also, the values for the composite z-score in assay [8], in assay [9] and in assay [10] were -0.314, 0.59 and 0.659, respectively. Further, the z-score in assay [2] is -0.873.

Turning to `[N-]=[N+]=Nc1ccccc1C[C@]1(C(=O)N2CCOCC2)COC(c2ccc(OCCCO)cc2)=N1`, the composite z-score in [1] was 1.41; in [3] it was -0.253; in [4], 0.201; in assay [5], -0.554; in [6] it was 0.0317; in assay [7], 0.14. Further, the composite z-score in assay [8] is -0.527; in assay [9] it was 1.08; in assay [10], 0.664. Further, the z-score in assay [2] is -1.72.

Regarding `COC(=O)[C@@]1(Cc2ccccc2)[C@H]2c3cc(C(=O)N4CCCC4)n(CCc4ccccn4)c3C[C@H]2CN1C(=O)c1ccccc1`, the composite z-score in assay [1] is 1.43; in assay [3], -0.204; in assay [4], 2.13; in assay [5], 0.842; in [6] it was -0.0776; in [7], -0.353. The values for the composite z-score in assay [8], in assay [9] and in assay [10] were 1.84, 2.53 and 0.298, respectively. This compound also came in with a z-score in assay [2] of -1.65.

With `C=CCOC(=O)[C@@]1(Cc2ccccc2)C[C@H]2CO[C@H](c3ccc(OC)cc3)N2C1=O`, the composite z-score in [1] was 0.206; in assay [3], 0.283; in assay [4], -0.388; in [5] it was -0.659; in assay [6], -0.0846; in [7], -0.0035. The composite z-score is -0.118 in [8], 0.574 in assay [9] and 0.352 in [10]. Also, the z-score in [2] was -0.938.

For `C=CCNC(=O)[C@@H]1[C@H]2C(=O)O[C@H](c3ccccc3)[C@H](c3ccccc3)N2[C@H](c2ccccc2OCCO)[C@@]12C(=O)N(C(=O)OCCOC)c1ccc(C#CC3(O)CCCCCC3)cc12`, the composite z-score was 1.23 in [1]; 0.694 in assay [3]; 0.66 in assay [4]; 0.212 in [5]; -0.0566 in assay [6]; -0.0035 in [7]. Further, the composite z-score is -0.0224 in assay [8], 1.35 in [9] and 0.859 in assay [10]. In assay [2], this compound gave a z-score of -2.27.

As for `COc1cc(NN2C(C(O)c3ccco3)C=CC3C(=O)N(C)C(=O)C32)cc(OC)c1OC` (stereo not given), the composite z-score in [1] is 0.02; in assay [3], 0.173; in assay [4], 0.723; in [5] it was -0.0913; in assay [6] it was 0.107; in [7], 0.394. In addition, the results for the composite z-score in assay [8], in assay [9] and in [10] were 0.415, 0.447 and 0.509, respectively. The same compound came in with a z-score in assay [2] of -0.0965.

`O=C1C2C=CC(C(O)c3cccc(O)c3)N(Nc3ccc([N+](=O)[O-])cc3)C2C(=O)N1c1ccccc1` (stereo not given): the composite z-score in [1] is 0.939; in [3], 0.183; in [4] it was 0.0968; in assay [5] it was 0.219; in [6], -0.0462; in assay [7] it was 0.0022. Further, the composite z-score in assay [8] was -0.163; in [9], 0.26; in assay [10], 1.13. In addition, in assay [2], the z-score is -0.278.

With `C=CC[C@H](OC(=O)Nc1ccc(SC)cc1)c1ccc(O)c2ccccc12`, the composite z-score in [1] is 1.4; in assay [3], 0.679; in [4], 1.28; in assay [5], 0.411; in assay [6] it was -0.0819; in assay [7] it was 0.23. For the same compound, the composite z-score in assay [8] is -0.134; in [9] it was 0.986; in [10], 1.78. This compound also displayed a z-score in assay [2] of -4.92.

Consider `O=c1cccc(-c2ccc([N+](=O)[O-])cc2)o1`, for which the composite z-score in assay [1] is 0.79; in assay [3], 0.37; in assay [4] it was -0.273; in assay [5], -0.389; in [6], 0.0775; in assay [7] it was 0.199. Further, the composite z-score in assay [8] is -0.208; in assay [9] it was 1.11; in assay [10], 0.38. The z-score in assay [2] was -0.885.

Turning to `CC(=O)NCCCC[C@@H]1NC(=O)[C@@H]2C[C@H](C(=O)NCCCCCN)[C@H](c3cccc(OCCO)c3)N2C1=O`, the composite z-score in [1] stood at 0.794; in [3], 0.736; in [4], 1.09; in [5], 0.634; in assay [6] it was 0.0546; in assay [7] it was 0.663. Besides, the results for the composite z-score in assay [8], in [9] and in assay [10] were 0.489, 1.03 and 1.16, respectively. In addition, the z-score in assay [2] was -0.0844.
